Results taken from PubChem BioAssay.
Values joined by “and” are separate entries in the source; they are usually repeats but may differ in a detail not shown here. Equal entries are not always repeated. Active and inactive are the calls of the source.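 How the source made its calls, unless noted: active means compounds whose cell count with miR-34 switched on is under 0.7 times the count with it off; inactive means the rest.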

How the values were obtained:
[1] = compounds altering viability of human ES cells (AID 493140; call rule not given here;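 further: cells exposed to compounds for four days before counting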); conditions: human embryonic stem cell survival screen; stronger effect = higher value
[2] = P. berghei load reduction in hepatocytes – cell-based, HepG2, luciferase luminescence, HepG2 viability, primary screen (AID 624349; in the data active means parasite load remaining mostly below about 12%, no sharp cut-off; inactive means mostly above about 10%;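 further: 100% = mean of DMSO negative control wells on the same plate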); conditions: P. berghei liver stage in HepG2, luciferase luminescence, concentration not given here; parasite load remaining: stronger effect = lower value; viability: measured here: HepG2 viability without parasites
[3] = Wnt pathway potentiators raising nuclear beta-catenin – imaging, WNT3A-conditioned medium, mouse C2C12, NPC library, primary screen (AID 1117326; in the data active means nuclear beta-catenin stimulation mostly above about 4.2%, no sharp cut-off; inactive means mostly below about 10%); conditions: stronger effect = higher value
[4] = stimulators of insulin release from INS-1E, primary screen, cell-based, 5 mM glucose, NPC library (AID 1117329;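 active means compound raises insulin release from rat beta cells at 5 mM glucose, no numeric limit stated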); conditions: rat INS-1E insulin secretion, at 10 µM, stronger effect = higher value
[5] = growth inhibition of GSK3B-pretreated HCT116 cells – cell-based, CellTiter-Glo, 0.2 to 20 µM (AID 1117336;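 active means compounds lowering colon cancer cell viability after pretreatment blocking the GSK3B kinase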); conditions: HCT116 viability after GSK3B inhibitor, at 20 µM, stronger effect = higher value
[6] = inhibition of endothelial tube formation, primary screen, imaging, VEGF stimulated, CD31 staining, tube area, NPC library (AID 1117340;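 active means compound that reduces growth-factor-driven endothelial tube area in a mixed cell culture, no cutoff stated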); conditions: VEGF-stimulated ADSC/ECFC co-culture, at 10 µM, stronger effect = higher value
[7] = GLP1 release stimulators, primary, NCI-H716, NPC library (AID 1117341;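 active means compound raises GLP1 secretion from the human gut endocrine cells, with no numeric limit stated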); conditions: NCI-H716 cells, at 10 µM, stronger effect = higher value
[8] = HCT116 colon cancer cell growth inhibition, primary screen, CellTiter-Glo luminescence, NPC library (AID 1117342;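 active means compounds that lower survival of HCT116 colon cancer cells in the luminescence readout, no numeric limit stated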); conditions: at 20 µM (top of the series)
[9] = reduced SW480 viability measured with CellTiter-Glo, NPC library, primary (AID 1117343;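 active means compounds that lower viability of the colon cancer cells in the luminescence readout, with no numeric limit stated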); conditions: CellTiter-Glo luminescence; at 20 µM (top of the series) unless noted
[10] = NPC library primary testing for decreased DLD-1 cell viability via CellTiter-Glo (AID 1117346;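 active means compounds that lower survival of DLD-1 colon cancer cells in the luminescence readout, no cutoff given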); conditions: DLD-1 viability, CellTiter-Glo luminescence; at 20 µM (top of the series)
[11] = EMT-state selective cytotoxicity in co-culture – imaging, PC-3E GFP, TEM4-18 mCherry, primary screen (AID 1345086;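 active means compounds killing one labelled cell type while sparing the other, by normalised counts and ratio limits, not self-fluorescent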;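 on all read-outs here: cells exposed to compound for 72 h before imaging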;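 on red/green cell ratio (normalised): normalised mesenchymal count divided by normalised epithelial count so high means epithelial killing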); conditions: PC-3E GFP / TEM4-18 mCherry co-culture, imaging cell counts, at 1 µM; for red/green cell ratio (normalised): actives lie on both sides, counts scaled to control wells, 1 = unselective
[12] = viability loss with induced miR-34 in A549 – imaging, A549 dox-inducible miR-34, nuclei and caspase counts, primary screen (AID 1347080); conditions: A549 miR-34 inducible, Hoechst nuclei count, 48 h
[13] = MELAS cybrid and Rieske KO viability enhancers – cell-based, MELAS cybrids, Rieske KO mouse fibroblasts, CellTiter-Glo, primary screen (AID 1508586;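 active means mean z-score across replicates of 1.96 or higher in either the MELAS or the Rieske mutant cell line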;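 further: z relative to plate mean and SD of compound and empty wells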); conditions: low glucose
[14] = biological target: NAD(+) hydrolase SARM1 (Homo sapiens) (UniProt Q6SZW1); assay: blocking NAD cleavage by SARM1 SAM-TIR – cell lysate, NAD-Glo luminescence (AID 1508614;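 active means compound whose remaining NAD level is above about 45 nM, limit read from the data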); conditions: SAM-TIR HEK293T lysate NADase, at 1 µM, stronger effect = higher value
Chain of NAD(+) hydrolase SARM1 (Homo sapiens) (Q6SZW1 whole entry, looked up): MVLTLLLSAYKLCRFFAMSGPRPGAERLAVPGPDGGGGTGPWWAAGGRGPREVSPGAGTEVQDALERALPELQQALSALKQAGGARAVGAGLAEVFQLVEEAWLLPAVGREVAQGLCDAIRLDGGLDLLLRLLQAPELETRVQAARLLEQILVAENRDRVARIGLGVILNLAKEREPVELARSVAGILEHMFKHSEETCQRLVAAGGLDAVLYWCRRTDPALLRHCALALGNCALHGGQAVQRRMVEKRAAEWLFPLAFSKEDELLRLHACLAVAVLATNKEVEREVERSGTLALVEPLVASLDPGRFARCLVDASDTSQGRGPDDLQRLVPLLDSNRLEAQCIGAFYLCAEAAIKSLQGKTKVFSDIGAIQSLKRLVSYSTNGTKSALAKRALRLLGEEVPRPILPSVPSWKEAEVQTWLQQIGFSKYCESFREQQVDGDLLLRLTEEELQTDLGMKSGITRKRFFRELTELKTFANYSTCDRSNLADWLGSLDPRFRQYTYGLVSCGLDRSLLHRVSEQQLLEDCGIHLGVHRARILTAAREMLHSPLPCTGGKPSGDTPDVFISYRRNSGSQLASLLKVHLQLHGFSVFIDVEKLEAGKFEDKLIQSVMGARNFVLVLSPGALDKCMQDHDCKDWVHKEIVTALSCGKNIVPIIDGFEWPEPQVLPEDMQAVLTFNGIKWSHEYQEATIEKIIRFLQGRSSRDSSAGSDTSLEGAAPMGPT

[15] = measured here: epithelial PC-3E GFP cell survival
[16] = measured here: mesenchymal TEM4-18 mCherry cell survival
[17] = stronger effect = lower value, cell number ratio, induced over uninduced
[18] = measured here: relative caspase fold change +Dox/-Dox
[19] = measured here: total cells with miR-34 induction, stronger effect = lower value
[20] = measured here: total cells without miR-34 induction
[21] = MELAS cybrid survival, CellTiter-Glo 48 h, stronger effect = higher value
[22] = Rieske KO mouse fibroblast survival, CellTiter-Glo 72 h

In the case of `CC(C)(C)NCC(O)COc1cccc2c1CCC(=O)N2` (centres undefined), the survival [1] is reported as 7.75 (inactive), the parasite load remaining [2] is reported as 126% (inactive) and 79.2% (inactive) and the viability [2] is reported as 105% and 76.8%. The nuclear beta-catenin stimulation ([3]; at 10 µM) was 0.7% (inactive), the nuclear beta-catenin stimulation ([3]; stimulation, at 2 µM) was 1.8% and the insulin secretion stimulation [4] was 1.4% (inactive). The viability decrease [5] was -25.9% (inactive), the tube area decrease [6] was -2.9% (inactive) and the GLP1 secretion stimulation [7] was 1.2% (inactive). The inhibition of viability [8] was -1.83% (inactive), the viability decrease (inhibition) [9] was -26.6% (inactive) and the viability decrease (inhibition) [10] was -8.8% (inactive). For the same compound, the red/green cell ratio (normalised) [11] was 1.13 (inactive), the normalised cell number [11, 15] was 1.2 and the normalised cell number [11, 16] was 1.36. The fold change [12, 17] was 0.805 (inactive) and 0.903 (inactive), the fold change [12, 18] was 0.997 and 0.693 and the cell count [12, 19] was 8680 and 7910. The cell count [12, 20] was 10800 and 8760, the z-score [13, 21] was -0.229 (inactive) and 0.6 (inactive) and the z-score [13, 22] was -0.22 and -0.0871. The remaining NAD [14] was 10 nM (inactive).

For `CC(=O)Nc1ncc([N+](=O)[O-])s1`, the nuclear beta-catenin stimulation ([3]; at 10 µM) was -0.3% (inactive), the nuclear beta-catenin stimulation ([3]; stimulation, at 2 µM) was 0.5% and the insulin secretion stimulation [4] was -2.2% (inactive). For the same compound, the viability decrease [5] was 4.2% (inactive), the tube area decrease [6] was 5.9% (inactive) and the GLP1 secretion stimulation [7] was -1.7% (inactive). For the same compound, the inhibition of viability [8] was 12% (inactive), the viability decrease (inhibition) [9] was 9.6% (inactive) and the viability decrease (inhibition) [10] was 13.5% (inactive). For the same compound, the red/green cell ratio (normalised) [11] was 1.12 (inactive), the normalised cell number [11, 15] was 0.93 and the normalised cell number [11, 16] was 1.04. For the same compound, the fold change [12, 17] was 0.863 (inactive) and 0.891 (inactive), the fold change [12, 18] was 1.13 and 1.04 and the cell count [12, 19] was 8350 and 8950. The cell count [12, 20] was 9670 and 10000, the z-score [13, 21] was -0.179 (inactive) and the z-score [13, 22] was -0.168. For the same compound, the remaining NAD [14] was 10 nM (inactive).

In the case of `CCOc1nc2cccc(C(=O)O)c2n1Cc1ccc(-c2ccccc2-c2nn[nH]n2)cc1`, the parasite load remaining [2] is reported as 51% (inactive), the viability [2] is reported as 130% and the nuclear beta-catenin stimulation ([3]; at 10 µM) is reported as -1.9% (inactive). For the same compound, the nuclear beta-catenin stimulation ([3]; stimulation, at 2 µM) was 0.8%, the insulin secretion stimulation [4] was 1.4% (inactive) and the viability decrease [5] was -7.7% (inactive). For the same compound, the tube area decrease [6] was 5.3% (inactive), the GLP1 secretion stimulation [7] was -1.6% (inactive) and the inhibition of viability [8] was -9.8% (inactive). The viability decrease (inhibition) [9] was 16.8% (inactive), the viability decrease (inhibition) [10] was -13% (inactive) and the red/green cell ratio (normalised) [11] was 1.24 (inactive). For the same compound, the normalised cell number [11, 15] was 1.08, the normalised cell number [11, 16] was 1.35 and the fold change [12, 17] was 1.02 (inactive) and 0.834 (inactive). For the same compound, the fold change [12, 18] was 0.596 and 1.3, the cell count [12, 19] was 7490 and 8900 and the cell count [12, 20] was 7350 and 10700. The z-score [13, 21] was -0.183 (inactive) and 0.664 (inactive) and -0.412 (inactive), the z-score [13, 22] was -0.0185 and -0.257 and -0.953 and the remaining NAD [14] was 10 nM (inactive).

For `O=C(O)Cc1ccc(-c2ccccc2)cc1`, the survival [1] was 7.67 (inactive), the parasite load remaining [2] was 98.2% (inactive) and the viability [2] was 99.7%. For the same compound, the nuclear beta-catenin stimulation ([3]; at 10 µM) was -0.4% (inactive), the nuclear beta-catenin stimulation ([3]; stimulation, at 2 µM) was 0.3% and the insulin secretion stimulation [4] was -1.1% (inactive). The viability decrease [5] was -34.7% (inactive), the tube area decrease [6] was 6.9% (inactive) and the GLP1 secretion stimulation [7] was 1.7% (inactive). The inhibition of viability [8] was 2.33% (inactive), the viability decrease (inhibition) [9] was 7.7% (inactive) and the viability decrease (inhibition) [10] was -10.7% (inactive). The red/green cell ratio (normalised) [11] was 0.72 (inactive), the normalised cell number [11, 15] was 1.44 and the normalised cell number [11, 16] was 1.04. The fold change [12, 17] was 0.915 (inactive), the fold change [12, 18] was 1.39 and the cell count [12, 19] was 9920. The cell count [12, 20] was 10800, the z-score [13, 21] was 0.702 (inactive) and the z-score [13, 22] was -0.122. For the same compound, the remaining NAD [14] was 10 nM (inactive).
